Compound activity from PubChem BioAssay.
D1 antagonist: human D1 dopamine receptor antagonism; P21728; HEK293 TREx D1 cells, calcium flux, dopamine EC80; stronger effect = lower value; activity change, negative = inhibition, % at 10 µM; actives 3.2% (n = 360,000); AID 504652; in the data active = activity change below about -30%; also: % is scaled to controls: 0 for no effect and ±100 for the full control effect
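Cells carrying a force-coupled, tetracycline-inducible human D1 receptor report calcium flux. Each well gets a 10 s baseline, compound with 180 s monitoring, then an EC80 dopamine stimulus with a second 180 s kinetic read.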
TRPV1 ag: activates the human vanilloid receptor TRPV1; Q8NER1; activation, % at 8.33 µM; actives 0.19% (n = 320,000); TRPV1-expressing cells, Fluo-8 calcium influx, agonist mode; in the data active = activation above about 80%; inconclusive = between about 30% and that limit; also: 0% is about no effect
Target sequence (Q8NER1 whole entry, looked up): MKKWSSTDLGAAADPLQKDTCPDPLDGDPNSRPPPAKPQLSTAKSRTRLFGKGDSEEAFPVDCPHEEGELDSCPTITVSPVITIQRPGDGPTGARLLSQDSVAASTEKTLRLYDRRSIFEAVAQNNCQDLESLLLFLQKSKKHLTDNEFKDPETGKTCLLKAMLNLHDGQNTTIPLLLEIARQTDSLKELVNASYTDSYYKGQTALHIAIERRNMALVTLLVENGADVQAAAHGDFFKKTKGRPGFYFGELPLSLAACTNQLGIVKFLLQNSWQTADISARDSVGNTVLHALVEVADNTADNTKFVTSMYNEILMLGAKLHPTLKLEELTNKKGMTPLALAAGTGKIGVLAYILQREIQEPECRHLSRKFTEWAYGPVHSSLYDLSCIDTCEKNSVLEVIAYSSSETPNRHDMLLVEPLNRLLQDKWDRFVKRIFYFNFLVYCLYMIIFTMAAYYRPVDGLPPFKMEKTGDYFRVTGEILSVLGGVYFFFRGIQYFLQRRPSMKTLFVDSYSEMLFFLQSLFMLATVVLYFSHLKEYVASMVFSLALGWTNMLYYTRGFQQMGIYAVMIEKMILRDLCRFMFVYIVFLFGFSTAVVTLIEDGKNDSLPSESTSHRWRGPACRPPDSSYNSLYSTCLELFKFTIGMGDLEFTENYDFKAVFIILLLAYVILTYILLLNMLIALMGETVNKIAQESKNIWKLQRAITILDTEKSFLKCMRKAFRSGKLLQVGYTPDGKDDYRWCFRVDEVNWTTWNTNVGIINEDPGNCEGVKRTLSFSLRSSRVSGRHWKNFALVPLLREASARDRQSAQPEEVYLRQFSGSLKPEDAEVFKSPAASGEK
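Cells expressing TRPV1 were dye-loaded with Fluo-8 and read kinetically: 10 s baseline, 3 min after compound (agonist portion), then 2 min after EC20 capsaicin (allosteric enhancer portion). Calcium-bound dye fluorescence at 480/520 nm.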
D1 PAM: enhances dopamine response at the human D1 receptor; AID 504651; actives 0.036% (n = 360,000); P21728; potentiation, % at 10 µM; HEK293 TREx D1 cells, calcium flux, dopamine EC20 potentiation; in the data active = potentiation above about 30%; also: 0% is about no effect
TRPV1 PAM: enhances activation of the human vanilloid receptor TRPV1; Q8NER1; TRPV1-expressing cells, Fluo-8 calcium influx, capsaicin EC20 potentiation; potentiation, % at 8.33 µM; actives 0.02% (n = 320,000); in the data active = potentiation above about 80%; inconclusive = between about 30% and that limit; also: 0% is about no effect
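Cells expressing TRPV1 were dye-loaded with Fluo-8 and read kinetically: 10 s baseline, 3 min after compound (agonist portion), then 2 min after EC20 capsaicin (allosteric enhancer portion). Calcium-bound dye fluorescence at 480/520 nm.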
D1 agonist: activates the human D1 dopamine receptor. activation, % at 2 µM. AID 504660. actives 1% (n = 360,000). P21728. HEK293 T-REx D1 cells, calcium flux, agonist mode; in the data active = activation above about 30%; also: 0% is about no effect
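Agonism was scored from calcium flux recorded over 180 s (1 read/s) after pintool compound addition, following a 10-cycle baseline. Cells were inducible force-coupled HEK293 TREx D1, plated overnight at 30 C and loaded with no-wash calcium dye.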
Active calls of the source: *; ? = inconclusive; . = no result shown; ! = a repeat was not active. A selection: hits, their analogues and other compounds. The true share with any hit is near 4.2%.

SMILES	D1 antagonist	TRPV1 ag	D1 PAM	TRPV1 PAM	D1 agonist
O=S(=O)(c1cccc(C(F)(F)F)c1)N1CCN(c2nc(-c3cccs3)nc3cc(Cl)ccc23)CC1	30.0	.	4.4	.	1.5
CCc1ccc(C(=O)c2cn(CC(=O)Nc3cccc(OC)c3)c3ccc(OC)cc3c2=O)cc1	15.5	9.5	0.8	-12.2	6.8
COc1cc([N+](=O)[O-])ccc1N/C=C/C(=O)c1cccs1	-8.2	5.6	-8.2	-10.4	41.9*
CCCc1cc(=O)n2[nH]c(NCc3cccs3)nc2n1	-36.6*	-0.4	2.0	2.2	6.2
CCCOc1ccc(CNC(=O)CCCN2C(=O)CSc3c2c(C)nn3-c2ccccc2)cc1	-11.9	.	-4.6	.	2.4
Cc1ccc(Cl)cc1N1CCN(C(=O)Cn2ncc3c4ccccc4n(C)c3c2=O)CC1	-32.8*	.	-2.6	.	0.1
Cc1cc(C)c(S(=O)(=O)NCc2ccc3c(c2)cc(C)n3C)c(C)c1	-37.0*	-4.4	-8.3	26.2	-2.4
CN(Cc1ccccc1)C(=O)c1ccc(NC(=O)Cc2cccc(NC(=O)C3CCN(C(=O)C4CC4)CC3)c2)cc1	-21.5	-11.8	2.5	-10.4	251.5*
CCOC(=O)/C(C#N)=C/N=c1ccc(C)cn1C	-5.0	.	-10.1	.	0.2
COCCNC(=S)N1CCC(C(=O)c2ccc3c(c2)OCCO3)CC1	9.5	13.2	-2.8	7.9	6.6
CC1Oc2ccccc2N(CC(=O)NCCN2CCOCC2)C1=O (stereo not given)	-67.4*	-1.8	-11.3	9.4	2.6
C=C(C)Cn1c(NCCOC)nc2c1c(=O)[nH]c(=O)n2C	-39.6*	0.8	4.4	8.3	-0.6
Cc1ccccc1C(=O)NC1CC2CCCC(C1)N2Cc1ccc(Cl)cc1 (stereo not given)	-73.0*	1.2	-8.6	6.8	1.0
CCCOc1cccc(C(=O)N2CCCCC2CCN2CCCCC2)c1 (stereo not given)	-10.3	.	-1.3	.	4.8
COc1cc2nc(Nc3ccc(C)c(C)c3)nc(N)c2cc1OC	-35.3*!	-1.2	-3.2	-9.8	0.6
Fc1ccc(-n2nnc(-c3cccnc3)n2)cc1	4.1	1.0	-4.0	-3.5	-4.0
CCn1c(SC(C)C(=O)NCC2CCCO2)nc2scc(-c3ccccc3)c2c1=O (stereo not given)	-26.1	29.5	-5.2	-29.8	-0.1
O=C(CCc1ccncc1)N1CCCC(Nc2ccc(F)cc2)C1 (stereo not given)	-9.4	14.2	0.5	-13.0	2.3
O=C(NCc1ccc2c(c1)OCO2)c1n[nH]c(=O)c2ccccc12	-49.9*	1.1	-1.3	-6.1	0.1
CN1CCN(c2ccc(NC(=O)CSc3nnnn3-c3ccccc3Cl)cc2)CC1	-82.6*	-2.2	-9.7	4.9	11.8
CCOc1ccccc1NC(=O)CSc1ncc2c(n1)-c1ccccc1N(CC)S2(=O)=O	0.7	.	-3.0	.	3.6
COC(=O)Cn1c(C)c(/C=C/c2cc[n+](C)cc2)c2ccccc21	1.6	0.6	-6.7	-7.1	56.7*
CC(=O)Nc1ccc(OCc2nnc(-c3ccccc3)o2)cc1	-47.6*	-0.1	-8.2	5.4	10.7
O=C(O)C(Cc1ccccc1)N1C(=O)/C(=C/c2ccccc2)SC1=S (stereo not given)	-7.0	-1.8	-5.5	1.7	1.6
Cc1c(C2=CCN(S(=O)(=O)c3ccc(CC(C)C)cc3)CC2)c2ccccc2n1CC(=O)N1CCCC1	24.0	.	-0.7	.	37.8*
SMILES	D1 antagonist	TRPV1 ag	D1 PAM	TRPV1 PAM	D1 agonist
COc1ccc(-c2nc3ccc(C)cn3c2NCc2ccc3c(c2)OCO3)cc1	-6.5	81.2*	-4.0	5.4	2.4
Cc1cccc(NC(=O)c2cccc(N3CCCS3(=O)=O)c2)c1	2.9	.	0.7	.	2.8
Cc1ccc(NC(=O)c2cnn(-c3ccccc3)c2C)c(C)c1	-58.0*	12.4	-7.5	13.7	6.7
Cc1cccc(-c2noc(CCCC(=O)Nc3ccc(C(N)=O)cc3)n2)c1	-18.8	21.8	2.0	-17.8	3.4
Cc1cc2ccccc2n1-c1ccc(C(=O)N2CCC(C(=O)NCc3ccc(F)cc3)CC2)s1	-22.0	.	-5.0	.	9.1
Cc1ccc(CSCC(=O)NCc2ccc(F)cc2)cc1	-4.4	82.0*	-2.8	-1.9	-0.3
CC(c1ccccc1)C(CC(=O)O)C(=O)NC1CCCCC1 (stereo not given)	-30.8*	.	-4.5	.	0.9
CCCCC(=O)NC(NC(=S)N1CCOCC1)C(Cl)(Cl)Cl (stereo not given)	-34.0*	-2.9	5.4	2.9	4.8
COc1cc(/C=C2/SC(=S)N(CC3CCCO3)C2=O)ccc1O (stereo not given)	-0.9	15.8	2.5	-7.5	87.2*
CCOC(=O)[C@H]1[C@H]2COc3ccc(OC)cc3[C@@H]2N2C(=O)c3cc(F)c(F)cc3NC(=O)[C@@]12C	3.2	92.4*	-4.1	?	-0.8
Cc1ccc(NC(=O)Cc2c(C(=O)O)n(C)c3ccccc23)cc1F	-0.6	-3.0	0.8	13.5	0.2
COC(=O)Cn1cc(/C=C/c2cc[n+](C)cc2)c2ccccc21	3.6	5.3	-4.7	-6.1	1.9
COc1ccc(Cl)cc1Nc1ncnc2c1c(-c1ccccc1)cn2-c1ccccc1	-58.1*	.	-2.1	.	-1.1
CCn1c(SCC(=O)N2CCC(C)CC2)nnc1-c1ccccc1O	-2.3	.	-3.9	.	0.9
CCCCS(=O)(=O)c1oc(-c2ccc(F)cc2)nc1S(=O)(=O)c1ccc(C)cc1	-5.6	.	-1.6	.	4.1
Cc1ccc(-c2nc3ccc([N+](=O)[O-])cc3[nH]2)cc1	-11.6	-0.1	-10.0	7.7	7.2
O=C(CSC(=S)N1CCCC1)N1CCN(S(=O)(=O)c2cccc([N+](=O)[O-])c2)CC1	-32.9*	4.0	-4.5	-21.2	4.8
O=C1Cc2cc(CCN3CCN(c4nsc5ccccc45)CC3)c(Cl)cc2N1	-83.8*	-1.4	-3.1	-2.8	-1.3
C=CCC(NCc1ccccc1)c1ccc(OC)cc1 (stereo not given)	-33.7*	-5.1	10.6	-6.6	5.9
Cc1cc2cc(CNC(=O)Cc3ccc([N+](=O)[O-])cc3)ccc2n1C	-31.2*	?	-14.2	-15.9	3.3
CCc1ccccc1NC(=O)c1cc(S(=O)(=O)N(CC)c2ccccc2)ccc1F	4.4	.	0.2	.	-0.3
O=c1cc(NS(=O)(=O)c2ccccc2)nc(SCc2ccc(Cl)cc2)[nH]1	-35.9*	-1.4	-6.0	4.3	18.0
Cc1cc(C)cc(NC(=O)c2cc(S(=O)(=O)N3CCCCC3)c[nH]2)c1	-8.1	.	-0.6	.	1.3
COc1cccc(-c2csc(N3CCN(C(=S)Nc4ccccc4)CC3)n2)c1	-8.1	4.6	-2.9	9.7	-0.6
CCOc1cc(/C=C2\SC(=S)N(Nc3ccccc3)C2=O)ccc1O	-47.2*	8.6	-6.2	15.6	39.7*
O=c1cc(-c2ccccc2)oc2ccc(O)cc12	2.3	22.9	-1.4	-9.0	0.3
CCc1cccc(NC(=O)C2CCCN2S(=O)(=O)c2ccc3nc(-c4ccccc4)[nH]c3c2)c1 (stereo not given)	11.6	.	-0.7	.	3.9
COc1cccc(N2CC(NC(=O)C(=O)c3c[nH]c4ccccc34)CC2=O)c1 (stereo not given)	-34.5*	2.5	-2.8	-2.2	2.5
